Assay outcomes deposited in PubChem by several laboratories.
The list is not random: actives were taken first. Their share in the collection is about 2.1%.
CF NFkB inh – inhibitors of PAF-induced NF-kB signaling, primary screen, cell-based, GFP fluorescence, uHTS; KKLEB NF-kB-GFP reporter, GFP fluorescence overnight; inhibition, % at 5 µM; hit rate 0.86% among 360,000;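 active = at least 50% inhibition at 5 µM, scaled per plate between neutral and stimulator controls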;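 note: PAF is a Pseudomonas aeruginosa culture filtrate used as stimulus; plate controls were PAF-stimulated DMSO wells for no effect and unstimulated DMSO wells for full effect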
KKLEB tox – cytotoxicity in KKLEB CF airway cells, primary screen, cytotoxicity control for CF NF-kB inhibitor project, cell-based, uHTS, fluorescence assay plates. KKLEB CF airway cells viability, ATPlite luminescence, overnight; stronger effect = lower value; cells stimulated with P. aeruginosa culture filtrate. activity change (cytotoxicity), % at 5 µM. hit rate 0.36% among 360,000. AID 602141, 2011;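 active = corrected activity change at or below -50% at 5 µM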
EWS-Fli inh – EWS/Fli-driven NR0B1 reporter inhibitors, primary screen, A673 cells, NR0B1 luciferase, luminescence, MLPCN library. viability-normalised. inhibition, % at 12.6 µM. hit rate 0.67% among 350,000. AID 651661, 2012;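 active = mean inhibition of at least 50% after viability correction, with every replicate also passing that limit; inconclusive = mean reaches 50% but only one of two replicates passes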;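 note: firefly luciferase signal divided by Alamar Blue viability fluorescence both relative to DMSO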
HIF-2a inh – HIF-2a reporter inhibitors, primary screen, luminescence, 786-0 RCC cells | 786-0 RCC cells HIF-2a reporter, luciferase luminescence, overnight | inhibition, % at 18.8 µM | hit rate 0.72% among 360,000 | AID 624352, 2012;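 active = inhibition of the luminescence signal of 40% or more relative to plate controls, in a single-dose primary screen at 18.75 µM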
PAX8 inh HTS – inhibitors of PAX8-driven TPO luciferase reporter, primary screen, RMG-I cells, single concentration. SteadyGlo, 24 h. inhibition, % at 12.6 µM. hit rate 1.2% among 360,000;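 active = mean replicate inhibition at least 60% with every replicate also reaching 60%; inconclusive = only one of the two criteria is met; inactive = mean below 60% and not all replicates reaching 60%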;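 note: luciferase light reporting Pax8 driven TPO promoter activity; plate controls were median of neutral control wells for no effect and mitoxantrone controls for full effect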
Active calls of the source: *; u = inconclusive; x = no result given.

SMILES | CF NFkB inh | KKLEB tox | EWS-Fli inh | HIF-2a inh | PAX8 inh HTS
CCCC#Cc1ccc2c(c1)O[C@@H](CN(C)C(=O)CN(C)C)[C@H](C)CN([C@H](C)CO)S2(=O)=O | x | x | 3 | x | 10
COc1ccc2c3c([nH]c2c1)[C@@H](CO)NCC31CN(S(=O)(=O)c2ccccc2)C1 | x | x | 26 | x | x
O=C(CCCN1C(=O)/C(=C/c2ccccc2Cl)SC1=S)NNC(=O)c1ccccc1 | 14 | -8 | 45 | 90* | 26
O=C(C[C@H]1C[C@@H]2c3cc(NS(=O)(=O)c4ccc(F)cc4)ccc3O[C@@H]2[C@@H](CO)O1)N1CCc2ccccc2C1 | x | x | 17 | x | 87*
O=C(NC1CCCC1)N1CCCCN2[C@H](C1)[C@@H](c1ccc(-c3cccnc3)cc1)[C@@H]2CO | x | x | 2 | x | 3
O=C(NCC1CC1)[C@@H]1[C@@H](CO)[C@@H]2Cn3c(ccc(C4=CCCC4)c3=O)[C@H]1N2C(=O)C1CC1 | x | x | 4 | x | 6
CCCC#Cc1ccc([C@H]2[C@@H](C#N)N(S(=O)(=O)c3cccc(F)c3)[C@H]2CO)cc1 | x | x | 1 | x | x
Cc1ccc(OC(=O)c2oc3ccc(F)cc3c2C)c(C)c1 | 53* | -69* | x | -114 | x
COc1cc2c(cc1NC(=O)Cc1ccc(C)cc1)oc1ccccc12 | 4 | -11 | -103 | -305 | -95
COc1ccc(/C=C2/SC(=O)N(CCC(=O)Nc3ccccc3C(=O)O)C2=S)cc1 | -2 | 26 | 0 | 57* | 13
CCC(=O)N[C@H]1CC[C@@H](CC(=O)NCc2ccccc2OC)O[C@H]1CO | x | x | 6 | x | -11
CO[C@H]1CN(C)C(=O)c2cc(NC(=O)c3ccc(-c4ccccc4)cc3)ccc2OC[C@@H](C)NC[C@H]1C | x | x | 7 | x | 0
COCC(=O)N(C)C[C@H]1Oc2cc(-c3ccc(C)cc3)ccc2S(=O)(=O)N([C@@H](C)CO)C[C@H]1C | x | x | -8 | x | x
C[C@H]1CN([C@@H](C)CO)C(=O)c2cc(C3=CCCC3)cnc2O[C@H]1CN(C)C(=O)C1CC1 | x | x | -9 | x | x
C[C@@H]1CCCCO[C@@H](CN(C)S(=O)(=O)c2ccccc2)[C@@H](C)CN([C@H](C)CO)C(=O)c2cc(NC(=O)Nc3ccc(C(F)(F)F)cc3)ccc2O1 | x | x | 4 | x | -4
COc1ccc(COc2ccsc2C(=O)Nc2ccc(Cl)c(Cl)c2)cc1 | 44 | -66* | x | -47 | x
C[C@H](CO)N1C[C@H](C)[C@@H](CN(C)S(=O)(=O)c2ccccc2)OCCCC[C@H](C)Oc2ccc(NS(=O)(=O)c3ccc(Cl)cc3)cc2C1=O | x | x | -3 | x | 86*
C[C@H]1CN([C@@H](C)CO)C(=O)c2cc(-c3ccc(C#N)cc3)cnc2O[C@H]1CN(C)Cc1ccccn1 | x | x | -11 | x | x
N#CC1C=Cc2ccccc2N1C(=O)c1ccccc1 (stereo unspecified) | -15 | 13 | 9 | 11 | 37
CC(C)NC(=O)N(C)C[C@@H]1Oc2c(NC(=O)Nc3ccccc3)cccc2C(=O)N([C@@H](C)CO)C[C@@H]1C | x | x | -11 | x | -11
C[C@H]1CN([C@@H](C)CO)S(=O)(=O)c2ccc(C#CC3CC3)cc2O[C@@H]1CN(C)C(=O)Cc1ccncc1 | x | x | 11 | x | x
COc1ccc(S(=O)(=O)N(C)C[C@@H]2OCCCC[C@H](C)Oc3ccc(NC(=O)C4CCCCC4)cc3C(=O)N([C@@H](C)CO)C[C@@H]2C)cc1 | x | x | 5 | x | 65*
C[C@H]1CCCCO[C@H](CN(C)CC2CCCCC2)[C@@H](C)CN([C@@H](C)CO)C(=O)c2cc(NC(=O)Nc3ccccc3)ccc2O1 | x | x | 0 | x | 69*
CNC[C@H]1Oc2cc(-c3ccc(C#N)cc3)ccc2S(=O)(=O)N([C@H](C)CO)C[C@@H]1C | x | x | 11 | x | 0
CCOCCCNC(=O)c1ccc2c(c1)N=C(CC)c1cc(Br)ccc1S2 | 32 | -8 | 61* | 25 | 91*
SMILES | CF NFkB inh | KKLEB tox | EWS-Fli inh | HIF-2a inh | PAX8 inh HTS
COc1ccc(/C=C2/CSC/C(=C/c3ccc(OC)c(OC)c3)C2=O)cc1OC | 93* | -92* | 66* | 92* | 38
Cc1cccc(-c2nnn3c2nc(NCCc2ccc(S(N)(=O)=O)cc2)c2ccccc23)c1 | 36 | -52* | x | -6 | 28
CS(=O)(=O)Nc1ccc2c(c1)[C@@H]1C[C@@H](CC(=O)NCc3ccc(Oc4ccccc4)cc3)O[C@@H](CO)[C@@H]1O2 | x | x | 55* | x | 84*
Cc1ccc(-c2nc(-c3ccccn3)no2)cc1Cl | -6 | -67* | x | 77* | 81*
O=[N+]([O-])c1c(Nc2ccc(O)cc2)cc(Cl)c2nonc12 | 103* | -76* | 61* | 95* | 113*
CC(C)C(NC(=O)CSCc1ccc([N+](=O)[O-])cc1)C(C)C | -4 | 2 | 78* | 17 | -2
COc1cc(C(=O)NCC(=O)NCCN2C(=O)S/C(=C\c3ccccc3Cl)C2=O)cc(OC)c1OC | -19 | -3 | 1 | -46 | 2
COc1cc2c(cc1OC)CN(C(=O)[C@H]1[C@@H]3C(=O)O[C@@H](c4ccccc4)[C@@H](c4ccccc4)N3[C@@H](c3ccccc3OCCO)[C@]13C(=O)Nc1ccc(C#CCCO)cc13)CC2 | x | x | 15 | x | 8
CC(=O)Nc1ccc2nc(NC(=O)c3ccc([N+](=O)[O-])o3)sc2c1 | 81* | -24 | 24 | -18 | 48
O=C(CN1CCOCC1)Nc1nc(-c2ccccc2)cs1 | -11 | 1 | -2 | -20 | -3
C[C@@H]1CCCCO[C@@H](CN(C)Cc2ccccc2)[C@H](C)CN([C@H](C)CO)C(=O)c2cc(NC(=O)Nc3ccc(C(F)(F)F)cc3)ccc2O1 | x | x | 16 | x | 112*
COc1ccc2c3c([nH]c2c1)[C@H](CO)N(S(C)(=O)=O)CC31CN(C(=O)c2cccnc2)C1 | x | x | 9 | x | -15
Cc1ccc(S(=O)(=O)Nc2ccc3c(c2)C(=O)N([C@@H](C)CO)C[C@@H](C)[C@@H](CN(C)Cc2ccncc2)OCCCC[C@H](C)O3)cc1 | x | x | 2 | x | -4
Oc1ccc(/C=N\Nc2cc(N3CCOCC3)nc(N3CCOCC3)n2)c(O)c1 | 4 | 3 | -4 | -16 | 87*
CNC[C@H]1Oc2cc(-c3ccncc3)ccc2S(=O)(=O)N([C@H](C)CO)C[C@@H]1C | x | x | -6 | x | x
COC(=O)C[C@H]1CC[C@H]2[C@@H](COc3ccc(NC(=O)c4cc(F)cc(F)c4)cc3C(=O)N2C)O1 | x | x | -11 | x | -15
C=CCc1cc(C(=O)N2CCCCC2)ccc1O | 51* | -6 | x | 12 | -39
CO[C@H]1CN(C)C(=O)c2ccc(NS(=O)(=O)CC(F)(F)F)cc2OC[C@H](C)N(CC2CCCCC2)C[C@@H]1C | x | x | -12 | x | -1
CCC(=O)N[C@H]1CC[C@@H](CC(=O)NCCN2CCCCC2)O[C@@H]1CO | x | x | 3 | x | -14
Cc1ccc(S(=O)(=O)N(C)C[C@@H]2Oc3ccc(NC(=O)Nc4ccc(C(F)(F)F)cc4)cc3CC(=O)N([C@@H](C)CO)C[C@H]2C)cc1 | x | x | -1 | x | 49
C[C@@H]1CN([C@H](C)CO)S(=O)(=O)c2ccc(C#CC3CCCC3)cc2O[C@H]1CN(C)C(=O)Nc1cc(F)ccc1F | x | x | 0 | x | 51
